# Source: PubChem (National Center for Advancing Translational Sciences (NCATS))
# In the library only some 5.7% were active in any assay of this set; here they are far more common.
# JMJD2E inh – inhibitors of human JMJD2E histone demethylase; B2RXH2; JMJD2E catalytic domain, FDH-coupled NADH fluorescence (FDH is formaldehyde dehydrogenase); Potency, µM (top dose mostly 57.1 µM), hits mostly inhibitors; 230,000 compounds, 1.6% hits; active means well fitted inhibition curve with a large enough effect, not every such curve was filed as active; inconclusive means small, poorly fitted or top-dose-only effect, or another doubt; inactive means no such curve, though single readings can be large or run the other way; further: nearly all actives have a fitted effect of over 50% in size
# BAZ2B inh – BAZ2B (human) inhibition; AlphaScreen BAZ2B-H3K14Ac peptide displacement; Potency, µM (highest dose often 114 µM), hits mostly inhibitors; 360,000 compounds, 4.4% hits; further: nearly all actives have a fitted effect of over 60% in size
#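 BAZ2B (50 nM) with biotin-H3(5-23)K14Ac peptide (50 nM) in PBS pH 7.4, 0.01% Tween-20, preformed 30 min, then compound 30 min at room temperature; top concentration 110uM. AlphaScreen streptavidin donor/nickel chelate acceptor beads (10 ug/mL final), 20 min dark, signal read.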
# HP1b chromo inh – blocks HP1-beta chromodomain binding to methylated histone tails; Potency, µM (top dose mostly 114 µM), usual class: inhibitors; AlphaScreen HP1-beta / biotin-H3K9me3 peptide binding; 390,000 compounds, 0.56% hits; P83916; further: nearly all actives have a fitted effect of over 70% in size
#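 Compound inhibition of the preformed complex between 50 nM HP1-beta and 50 nM biotinylated H3K9me3 peptide was read by AlphaScreen. Buffer was PBS pH 7.4 with 0.01% Tween-20. Incubations ran 30 min at room temperature, with 10 ug/mL donor/acceptor beads.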
# PI5P4Ka inh – blocks human PI5P4K alpha kinase activity | P48426 | PI5P4Kalpha enzyme, ADP-Glo luminescence, 60 min; stronger effect = lower value | max response, % | 330,000 compounds, 1.2% hits | AID 652105; active means max response of -50% or lower; inconclusive means between -30% and -50%; inactive means -30% or higher; further: value at the top dose of about 77 µM
#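 Controls without substrate or without enzyme flank wells where PI5P4Kalpha converts substrate using 5 microM ATP (final). Incubation lasts 60 minutes at room temperature; ADP formed is read by ADP-Glo luminescence.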
# JMJD2A Tudor inh – blocks the human JMJD2A Tudor domain | 390,000 compounds, 4.4% hits | O75164 | Potency, µM (doses to about 114 µM), most hits filed as inhibitors | AlphaScreen JMJD2A-Tudor / H3K4me3 peptide binding | AID 504339; further: nearly all actives have a fitted effect of over 50% in size
# Target sequence (O75164 whole entry, looked up, the tested form may be a part): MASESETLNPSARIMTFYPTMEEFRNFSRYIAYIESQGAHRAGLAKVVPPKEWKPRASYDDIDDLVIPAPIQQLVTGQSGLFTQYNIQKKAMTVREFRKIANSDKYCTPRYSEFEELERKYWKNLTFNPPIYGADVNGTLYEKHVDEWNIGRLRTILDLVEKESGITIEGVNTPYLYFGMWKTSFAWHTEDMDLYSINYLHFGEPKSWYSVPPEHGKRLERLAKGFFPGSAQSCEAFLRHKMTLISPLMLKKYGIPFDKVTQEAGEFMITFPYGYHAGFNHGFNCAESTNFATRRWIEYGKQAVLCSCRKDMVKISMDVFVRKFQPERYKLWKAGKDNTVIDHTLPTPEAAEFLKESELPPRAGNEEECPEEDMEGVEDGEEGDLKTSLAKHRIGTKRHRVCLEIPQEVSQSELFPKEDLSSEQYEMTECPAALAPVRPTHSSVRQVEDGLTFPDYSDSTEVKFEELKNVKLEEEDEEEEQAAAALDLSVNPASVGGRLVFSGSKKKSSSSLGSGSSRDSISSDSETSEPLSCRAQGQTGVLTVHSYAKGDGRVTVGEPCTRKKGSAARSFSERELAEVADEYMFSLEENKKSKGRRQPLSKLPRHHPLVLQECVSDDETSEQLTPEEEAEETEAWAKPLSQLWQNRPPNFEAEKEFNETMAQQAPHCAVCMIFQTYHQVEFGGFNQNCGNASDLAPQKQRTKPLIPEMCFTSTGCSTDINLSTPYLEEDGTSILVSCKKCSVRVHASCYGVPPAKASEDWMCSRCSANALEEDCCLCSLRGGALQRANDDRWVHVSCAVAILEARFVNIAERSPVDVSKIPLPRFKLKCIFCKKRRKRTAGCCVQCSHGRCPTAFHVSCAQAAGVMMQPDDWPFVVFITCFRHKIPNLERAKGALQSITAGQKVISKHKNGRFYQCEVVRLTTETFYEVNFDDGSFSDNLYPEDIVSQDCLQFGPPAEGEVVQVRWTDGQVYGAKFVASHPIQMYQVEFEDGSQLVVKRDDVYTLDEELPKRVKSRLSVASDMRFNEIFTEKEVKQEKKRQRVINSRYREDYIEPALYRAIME
# L3MBTL1 block – L3MBTL1 (human) inhibition; Q9Y468; AlphaScreen L3MBTL1–H3K9me1 peptide binding; Potency, µM (series often up to 57.1 µM), most hits filed as inhibitors; 230,000 compounds, 0.66% hits; AID 485360; further: nearly all actives have a fitted effect of over 60% in size
#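 AlphaScreen proximity signal between nickel-chelate acceptor and streptavidin donor beads (final 10 ug/mL) reports binding of 50 nM L3MBTL1 to 75 nM biotin-H3 K9me1 peptide; complex incubated with compounds 30 min at room temperature; cefsulodin titration as control.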
# A number is an active result; i = inactive; ? = inconclusive; nt = no result shown; [ ] = dose if it differs, or a comment. Unless noted, the call rests on the fitted dose curve; in most records, active means well fitted inhibition curve with a large enough effect; inconclusive means small, poorly fitted or top-dose-only effect; inactive means no such curve, though single readings can be large or run the other way.
SMILES,JMJD2E inh,BAZ2B inh,HP1b chromo inh,PI5P4Ka inh,JMJD2A Tudor inh,L3MBTL1 block
CCC(CO)Oc1cc(NCc2ccccc2C(F)(F)F)c2ncn(C(C)C)c2c1 (stereo unspecified),nt,nt,?,i,45µM,i
COc1cc(C(C)=O)ccc1OCCCN1CCC(Cc2ccccc2)CC1,nt,56µM,?,i,?,nt
COc1ccc(-c2ccc3ncnc(NCC4CCCO4)c3c2)cc1OC (stereo unspecified),nt,nt,nt,nt,i,nt
COc1ccccc1-c1cc2nc(C)c(CCC(=O)NCCc3cccc(C)c3)c(C)n2n1,nt,i,i,nt,i,nt
O=C(CCCN1C(=O)/C(=C\c2cccs2)SC1=S)NNC(=O)c1ccncc1,i,?,i,i,50µM,i
CCOC(=O)c1n[nH]n2c1nc(=S)c1ccccc12,nt,i,i,?,89µM,nt
Cc1cc(C)c(NS(=O)(=O)c2ccc3c(c2)NC(=O)CC(=O)N3)c(C)c1,i,i,i,i,i,i
CC(=O)c1ccc(NC(=O)C[n+]2ccc(N(C)C)cc2)cc1,nt,i,i,i,i,i
Cc1ccc(S(=O)(=O)CCC(=O)Nc2nnc(-c3ccco3)o2)cc1,nt,?,i,i,17.8µM,i
COc1ccc(NS(=O)(=O)c2cc(N)ccc2N2CCCC2)cc1,nt,nt,?,i,56µM,i
NC(=O)C1CCN(C2=C(NS(=O)(=O)c3ccc(Br)cc3)C(=O)c3ccccc3C2=O)CC1,nt,39.8µM,?,i,79.4µM,nt
CS/C(N)=N/N=C/c1cc(Br)cc(Br)c1O,?,12.6µM,i,i,i,i
COc1ccc(/C=C2/SC(=S)N(CCC(=O)O)C2=O)cc1,i,i,i,nt,i,i
COc1ccc2[nH]c(C)c(CCNC(=S)Nc3ccc(F)cc3)c2c1,i,nt,i,i,?,nt
O=C1CC(=O)N(Cc2ccco2)C(=O)N1,i,40µM,i,nt,4.5µM,3.2µM
CCOC(=O)c1c(-c2ccc(C)cc2)csc1NC(=O)c1cc(=O)c2ccc(C)cc2o1,nt,i,i,nt,i,nt
COc1ccc(CCN2C(=O)/C(=C\c3ccco3)SC2=S)cc1OC,i,8.91µM,i,i,i,17.8µM
O=C(NCN1CCCCC1)c1cnccn1,i,i,i,i,i,i
COc1ccc(/C=C2\SC(=S)N(CC3CCCO3)C2=O)cc1 (stereo unspecified),i,8.9µM,?,i,?,i
CN1CCN(C2=C(Cl)C(=O)C(c3cnc(N4CCCCC4)s3)=C(Cl)C2=O)CC1,i,i,?,-89.0,4.47µM,i
CCC1=C(c2ccc(C)cc2)S(=O)(=O)N=C1N1CCC(C(=O)NCCCN2CCCCC2)CC1,nt,i,i,i,i,nt
CCOc1ccccc1NC(=O)C1CCN(S(=O)(=O)Cc2ccccc2)CC1,nt,i,i,nt,i,nt
COc1ccc(S(=O)(=O)NCC(c2ccc(N(C)C)cc2)N2CCc3ccccc32)cc1F (stereo unspecified),nt,11µM,?,nt,20µM,nt
Nc1ccc(Nc2nc(-c3ccncc3)cs2)cc1,i,?,i,nt,56µM,nt
C#CCOCCOCCOCCNc1nc(N2CCOCC2)nc(N2CCN(C(=O)[C@H]([C@@H](C)CC)n3cc([C@@H](N)CC(C)C)nn3)CC2)n1,i,i,i,i,i,i
SMILES,JMJD2E inh,BAZ2B inh,HP1b chromo inh,PI5P4Ka inh,JMJD2A Tudor inh,L3MBTL1 block
CCOc1ccc2nc(N3C(=O)/C(=C/c4ccccc4)NC3=S)sc2c1,i,i,i,-54.1,i,i
CC(C)(C)c1cc(C(=O)NNc2cc(C(F)(F)F)ccc2Cl)n(Cc2ccccc2)n1,i,i,i,i,i,i
CS(=O)(=O)N1CCc2cc(C(=O)Nc3ccc(Cl)c(C(F)(F)F)c3)ccc21,nt,i,i,nt,i,nt
Cc1ccn2cc(CC(=O)O)nc2c1,?,56.2µM,70.8µM,i,39.8µM,?
COc1ccc(/C=C/C(=O)NCC(=O)N=Nc2c(O)[nH]c3ccc([N+](=O)[O-])cc23)cc1,nt,79µM,i,i,?,nt
NC(=N\N=Cc1ccccc1)/C(N)=N/N=Cc1ccccc1,nt,nt,i,i,i,nt
Cc1ccc(Cn2nc(C)c(C(=O)NCC(c3cccs3)N3CCOCC3)c2Cl)cc1 (stereo unspecified),nt,i,i,i,i,i
CC(c1ccccc1)N1C(=O)c2ccc(C(=O)Nc3ccc(Br)cc3C(=O)O)cc2C1=O (stereo unspecified),nt,i,i,-57,50µM,nt
Cc1ccc(OCc2nc3ccccc3n2Cc2ccccc2Cl)cc1,nt,i,i,nt,i,nt
COc1ccc(-c2nc(SCC(=O)Nc3ccc4c(c3)OCO4)c(-c3ccc(OC)cc3)[nH]2)cc1,nt,79µM,i,nt,?,nt
COc1ccc(CCNCC(=O)Nc2ccc(C(=O)N3CCCCC3)cc2)cc1,nt,40µM,?,i,1.4µM,nt
